# Measurements published in PubChem BioAssay AID1460 (National Center for Advancing Translational Sciences (NCATS), 2008).
# Screen size: about 270,000 compounds; about 5,800 (2.1%) were called active. Entries that show only a call come without a potency. Another 16% or so got no clear call; they are omitted. The call rests on the fitted dose curve; in most records, active means well fitted inhibition curve with a large enough effect; inconclusive means small, poorly fitted or top-dose-only effect; inactive means flat fitted curve, though single readings scatter. Many of the other results were omitted from the sample, so actives are more common in it than they were.
# Target: Microtubule-associated protein tau (Homo sapiens) (UniProt P10636)
# Sequence (P10636 561-689 P618L limits assumed): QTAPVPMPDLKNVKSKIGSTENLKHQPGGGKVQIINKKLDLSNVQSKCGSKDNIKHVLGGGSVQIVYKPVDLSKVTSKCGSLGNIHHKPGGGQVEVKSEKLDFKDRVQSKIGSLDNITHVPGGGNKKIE
# Experiment: qHTS for Inhibitors of Tau Fibril Formation, Thioflavin T Binding; further: nearly all actives have a fitted effect of over 55% in size
# Settings: recombinant tau K18 P301L (four-repeat tau fragment), heparin-induced fibrillization, ThT fluorescence; series mostly up to 57.4 µM
# Excerpt: NIH Molecular Libraries Probe Production Network [MLPCN]
# NIH Chemical Genomics Center [NCGC]
# Assay Provider: Carlo Ballatore, University of Pennsylvania
# The microtubule-associated protein tau is an abundant protein in the axons of neurons that stabilizes microtubules. With its ability to modulate microtubule dynamics, tau contributes directly or indirectly, to key structural and regulatory cellular functions. Particularly important is the influence tau exerts on axonal transport, which allows signaling molecules, trophic factors and other essential cellular constituents to travel along the axons. Under pathological conditions, tau becomes sequestered into insoluble aggregates called neurofibrillary tangles. This phenomenon is believed to have pathological consequences by promoting axonal transport deficits that ultimately lead to synaptic dysfunction and neuronal loss. To identify inhibitors of tau aggregation, a heparin-induced tau fibril formation assay was used that employed a recombinantly expressed fragment of tau, K18 (Q242-E372), bearing a P301L mutation (Gustke et al. 1994; Hong et al. 1998). This assay monitors tau fibrillization by Thioflavin T (ThT) fluorescence.
# Gustke, N., B. Trinczek, et al. (1994). "Domains of tau protein and interactions with microtubules." Biochemistry 33(32): 9511-22.
# Hong, M., V. Zhukareva, et al. (1998).
# Li, W. and V. M. Lee (2006).
# von Bergen, M., S. Barghorn, et al. (2001). "Mutations of tau protein in frontotemporal dementia promote aggregation of paired helical filaments by enhancing local beta-structure." J Biol Chem 276(51): 48165-74.
# NCGC Assay Protocol Summary:
# For screening, 2 uL/well human K18 P301L (15 uM unlabeled and 0.24 uM Alexa 594-labeled tau, final concentrations) in reagent buffer (100 mM sodium acetate pH 7) was dispensed into black solid 1536-well plates (Grenier) using a solenoid-based dispenser. Following transfer of 23 nL compound or DMSO vehicle by a pin tool, 2 uL/well heparin (20 uM final concentration) in reagent buffer was added and the plate centrifuged 15 s at 1000 RPM. Plates were incubated 6 hr at 37 C and then 1 uL/well ThT (30 uM final concentration) was added. After a 1 hr ambient incubation, the plates were read by an Envision (Perkin Elmer) to monitor ThT fluorescence (450/8 nm excitation and 510/23 nm emission).
# Keywords: NIH Roadmap, MLPCN, MLI, MLSMR, NCGC, qHTS, tau, tauopathies, Alzheimer's disease, fibril, neurodegeneration, aggregation
# Potency means the concentration at half of the fitted maximal effect.
row,Compound,Potency
1,Cc1cccc(C)c1Nc1c(-c2ccccc2O)nc2ncccn12,inactive
2,O=S(=O)(c1ccc(Br)cc1)c1nnn2c1nc(N1CCOCC1)c1sccc12,inactive
3,Cc1ccc(-c2nc3cccc(C)n3c2Nc2ccc3c(c2)OCCO3)cc1,inactive
4,CC(=O)c1cc2c(cc1N)OCO2,inactive
5,C#CCN1C(=O)C(O)(CC(=O)c2cc(OC)ccc2OC)c2ccccc21 (configuration not stated),inactive
6,CCOc1ccc(/C=N/Nc2nncc(-c3ccccc3)n2)cc1OC,2.24 µM (active)
7,COc1ccccc1CNC(=O)c1ccccc1NC(=O)c1nsc2ccccc12,inactive
8,Cc1ccc(-c2cc(-c3coc4ccccc4c3=O)c3c(n2)-c2cc(Cl)ccc2OC3)cc1,inactive
9,COC(=O)c1ccc(C(=O)OC)c(NC(=S)N2CCCCC2)c1,inactive
10,Cc1ccc(NC(=O)Cn2cnc3nc4c(cc3c2=O)CCCC4)cc1Cl,inactive
11,CC(=O)NC(Cc1ccccc1)C(=O)NC1CCN(c2ncccc2[N+](=O)[O-])CC1 (configuration not stated),inactive
12,CCn1c2ccccc2c2nnc(N3CCN(c4cc(C)ccc4C)CC3)nc21,inactive
13,COc1ccc(-c2nc3sc(CCNS(=O)(=O)c4ccc(F)c(C)c4)c(C)n3n2)cc1,inactive
14,Cc1ccc(CN2CCC(CNC(=O)c3cnn(-c4ccccc4Cl)c3C3CCN(C(=O)OC(C)(C)C)CC3)CC2)cc1,inactive
15,CCc1nc(NCCO)c(C#N)c2c1CCCC2,inactive
16,Cc1ccc(N(CC(=O)NCc2ccc(Cl)cc2)S(=O)(=O)N(C)C)cc1,inactive
17,COc1ccccc1CCNC(=O)c1cccn1-c1nnc(N2CCCCC2)s1,inactive
18,Cc1ccc(NS(=O)(=O)c2ccc(N/N=C/c3ccccc3OCC(=O)O)c([N+](=O)[O-])c2)c(C)c1,12.6 µM (active)
19,CCOC(=O)CSC1=Nc2ccccc2C2=NC(CCC(=O)NCc3ccc(F)cc3)C(=O)N12 (configuration not stated),inactive
20,COc1ccccc1N1CCN(C2C(=O)c3ccccc3N2C(C)=O)CC1 (configuration not stated),inactive
21,CCOc1ccccc1CNC(=O)c1ccc2c(c1)nc1n2CCC(C)C1 (configuration not stated),inactive
22,COc1ccc(Cc2nc3ccc(C(=O)NCc4ccccc4Cl)cc3o2)cc1,inactive
23,Cn1c(=O)sc2cc(NS(=O)(=O)c3ccc(C(C)(C)C)cc3)ccc21,inactive
24,CCOc1cc(C2C(C(=O)Nc3ccc(OC)cc3)=C(C)Nc3nc(SC)nn32)ccc1O (configuration not stated),inactive
25,O=C1c2ccccc2C(=O)c2c1cccc2N1CCN(Cc2ccccc2)CC1,14.1 µM (active)
26,CN(C)c1ccc(/C=N/NC(=O)c2ccc(Cn3cc(Br)cn3)o2)cc1,12.6 µM (active)

row,Compound,Potency
1,CS(=O)(=O)c1ccc2c(c1)SC1=NC(=O)/C(=C/c3ccco3)C(=N)N12,7.08 µM (active)
2,Oc1ccc(N=Cc2sc3ccccc3c2Cl)cc1,7.08 µM (active)
3,O=C(Nc1c2c(nc3ccccc13)CCCC2)c1ccccc1Br,inactive
4,Cc1ccc(C(=O)N/C(=C\c2ccco2)C(=O)N2CCSCC2)cc1C,inactive
5,Cc1ccc(-n2c(SCC(=O)c3ccccc3)nc3c([nH]c4ccccc43)c2=O)cc1,inactive
6,COc1ccccc1OCC(=O)Nc1nnc2n1CCS2,inactive
7,CN(Cc1ccco1)S(=O)(=O)c1nnc(NC(=O)c2ccccc2)s1,inactive
8,c1ccc(CNc2ncnc3[nH]ncc23)cc1,inactive
9,CC(=O)c1ccc(NS(=O)(=O)c2ccc(-c3cc(C)no3)s2)cc1,inactive
10,CCc1cccc(CC)c1NC(=O)Cn1c(=O)c(-c2cc(C)ccc2NC(C)=O)nc2ccccc21,inactive
11,CCC(=O)N1c2ccccc2CC1C(=O)N1CCN(c2cccc(OC)c2)CC1 (configuration not stated),inactive
12,COc1ccc(Cc2nc3ccc(C(=O)NCc4ccc(OC)cc4OC)cc3o2)cc1,inactive
13,CC1CCN(S(=O)(=O)c2ccc3c(ccn3CCC(=O)NCc3ccc(N(C)C)cc3)c2)CC1,inactive
14,CCOC(=O)c1cc(-c2ccccc2)n(CCC(=O)Nc2ccccc2CC)c1C,inactive
15,CNC(=O)c1c(NC(NC(=O)c2ccco2)C(=O)c2ccc(Cl)cc2)sc2c1CCCC2 (configuration not stated),25.1 µM (active)
16,COc1ccc(/C=N/S(=O)(=O)c2ccccc2)cc1OC,inactive
17,COc1ccc(N2C(=O)CS(=O)(=O)C23C(=O)N(Cc2ccc(C)cc2)c2ccccc23)cc1Cl (configuration not stated),inactive
18,CCN(CC)c1ccc(/C=N/NC(=O)c2cnccn2)c(O)c1,5.62 µM (active)
19,CCOC(=O)c1c(NC(=O)/C(C#N)=C/c2ccccc2)sc2c1CCC2,inactive
20,O=C(NCC(c1ccco1)S(=O)(=O)c1cccs1)c1ccc(F)cc1 (configuration not stated),inactive
21,c1ccc(-c2oc3ncnc(N4CCOCC4)c3c2-c2ccccc2)cc1,inactive
22,CCOc1ccc(CC(=O)NCCc2csc3nc(-c4ccccc4F)nn23)cc1,inactive
23,Cc1ccc(C(=O)Nc2c(C(=O)NC(C)(C)C)oc3ccccc23)cc1,inactive
24,O=C1CN(C(=O)Nc2ccccc2C(F)(F)F)C(c2ccccc2)c2c(sc3c2CCCC3)N1 (configuration not stated),inactive
25,Cc1cccc(C(=O)Nc2nnc(Cc3c[nH]c4ccccc34)s2)c1,inactive
26,OCCC#Cc1ccc(CN2CCN(Cc3ccsc3)C(CCO)C2)cc1 (configuration not stated),11.2 µM (active)

row,Compound,Potency
1,COc1ccc(CNC(=O)COCc2cc(-c3cccs3)on2)cc1OC,inactive
2,COc1ccccc1CNC(=O)C(=O)NCC(c1ccco1)S(=O)(=O)c1ccc(F)cc1 (configuration not stated),inactive
3,O=[N+]([O-])c1cccc(S(=O)(=O)N2CCCCCC2)c1,inactive
4,CCOC(=O)c1c(NC(=O)CCC(=O)NCc2ccco2)sc2c1CCCC2,inactive
5,Cc1oc2c(c1C(=O)Nc1ccc(F)c(F)c1)C1=NCCN1C=N2,inactive
6,CCOc1ccccc1NC(=O)Cn1c(=O)n(Cc2ccccc2)c(=O)c2c(C)c(C(=O)N(C)C)sc21,inactive
7,COC(=O)C1=C(C)NC(=O)NC1/C=C/c1ccccc1 (configuration not stated),inactive
8,CCSc1ncnc2c(C#N)c3n(c12)CCCCC3,inactive
9,CCc1nnc(NC(=O)c2cccc(S(=O)(=O)N(C)c3ccc(OC)cc3)c2)s1,inactive
10,O=C(Nc1ccc(F)cc1F)c1cnn(-c2ccc(F)cc2)c1-n1cccc1,inactive
11,Oc1c(C=Nc2cccc3nsnc23)ccc2ccccc12,2.24 µM (active)
12,N#Cc1ccccc1Cn1cnc2nc3c(cc2c1=O)CCCC3,inactive
13,CCOc1ccc(NC(=O)Cn2c(=O)n(CCCC(=O)NCc3ccc4c(c3)OCO4)c(=O)c3ccccc32)cc1,inactive
14,Cc1ccc2c(c1)c1c(c(=O)n(-c3ccccc3)c(=O)n1CC(=O)c1ccc(Cl)cc1)n2C,inactive
15,O=C(NCC(c1ccc(Cl)cc1)N1CCOCC1)c1ccccc1F (configuration not stated),inactive
16,CCOc1ccc(C2C(=O)N(C3CCCCC3)CC(=O)N2CCC2=CCCCC2)cc1OC (configuration not stated),inactive
17,Cc1ccc(-c2nnc(SCc3ccccc3C)o2)cc1,inactive
18,O=C(Nc1cc(S(=O)(=O)N2CCOCC2)ccc1Cl)c1cc(=O)c2ccccc2o1,inactive
19,CC(C)CNc1ncnc2c1nnn2C,inactive
20,CCc1cccc(C)c1Nc1c(-c2ccc(N(C)C)cc2)nc2ncccn12,14.1 µM (active)
21,O=c1c(=O)n(Cc2c(F)cccc2Cl)ccn1Cc1ccccc1,inactive
22,Cc1nc2c(-c3ccccc3)c(C)nn2c(C)c1CCC(=O)NCCc1ccccc1,inactive
23,O=C(CCc1ccccc1)NCc1ccc2c(c1)CCN2C(=O)c1ccccc1,inactive
24,CCCCn1c(=O)c2oc3ccccc3c2n(CC(=O)Nc2ccccc2OC)c1=O,inactive
25,COc1ccc(-c2nc3scc(CCNS(=O)(=O)c4cc(F)ccc4OC)n3n2)cc1OC,inactive
26,CC(C)OC(=O)CN1C(=O)C(=O)c2ccccc21,inactive

row,Compound,Potency
1,COc1cc(NC(=O)c2noc3c2CSc2ccccc2-3)cc(OC)c1OC,inactive
2,O=C(Nc1nc2ccccc2s1)c1ccc2c(c1)OCO2,inactive
3,Nc1c(-c2cccc(Cl)c2)cnn1-c1cccc([N+](=O)[O-])c1,12.6 µM (active)
4,Cc1cc(C)c2nc(NC(=O)c3ccc4c(c3)OCO4)sc2c1,inactive
5,COc1ccc2nc(NC(=O)c3ccc(Br)s3)sc2c1,inactive
6,Cc1ccc(/C=C(\C#N)C(=O)Nc2cccc3ncccc23)o1,14.1 µM (active)
7,CCN1/C(=C/C(=S)Nc2ccccc2)Sc2ccccc21,3.55 µM (active)
8,CCc1ccc(NC(=O)CCCc2nnc3n(CCCOC)c(=O)c4sccc4n23)cc1,inactive
9,COc1ccccc1N1CCN(C(=O)C2CCN(S(=O)(=O)c3c(C)noc3/C=C/c3ccc(C)cc3)CC2)CC1,inactive
10,CCCCNC(=O)Nc1c(C)cc(SC#N)cc1C,22.4 µM (active)
11,CCS(=O)(=O)N1CCc2cc(C(=O)NCc3ccc(OC)cc3)ccc21,inactive
12,COc1ccc(CCNC(=O)CCCn2c(=O)c3ccccc3n(Cc3ccc(F)cc3Cl)c2=O)cc1OC,inactive
13,O=C(COc1ccc(Cl)cc1)Nc1ccccc1OCc1cc(=O)n2ccccc2n1,inactive
14,O=C(CN1CCN(Cc2ccccc2)CC1)NC(c1ccccc1)c1ccccc1,inactive
15,COc1ccc(Cn2ccn(Cc3cccc(OC)c3)c(=O)c2=O)cc1,inactive
16,COc1ccc2nc(Nc3nc(-c4cc5ccccc5oc4=O)cs3)sc2c1,inactive
17,COc1cc(/C=N\NC(=O)CNC(=O)c2cccc([N+](=O)[O-])c2)ccc1O,inactive
18,COc1ccc(-c2noc(-c3ccc(N4CCN(c5ccccc5)CC4)c([N+](=O)[O-])c3)n2)cc1OC,inactive
19,COc1ccc(CNC(=O)C(C)n2nc(C)c3c(C)n(-c4ccccc4)nc3c2=O)c(OC)c1 (configuration not stated),inactive
20,COc1cccc2sc(NNC(=O)c3nc4ccccc4s3)nc12,7.94 µM (active)
21,O=C(Nc1nc2cc3c(cc2s1)OCCO3)c1cccc(S(=O)(=O)N2CCOCC2)c1,inactive
22,Cc1cc(F)ccc1NS(=O)(=O)c1ccc(-n2cccn2)cc1,inactive
23,COc1ccc(OC)c(-c2nc(C(N)=O)c3c(n2)n(-c2ccc4c(c2)OCO4)c(=O)n3C)c1,inactive
24,O=C(NCCc1c[nH]c2ccccc12)C(=O)NCC1CCCO1 (configuration not stated),inactive
